# Data published in PubChem BioAssay AID720518 (National Center for Advancing Translational Sciences (NCATS), 2013).
# Inconclusive results are not listed. Entries that show only a call come without a potency. Active and inactive are the calls of the source. Calls come from the whole dose curve.
# Test: qHTS for Inhibitors of Cell Surface uPA Generation: Wild-type Protective Antigen (WT-PrAg) Counterscreen for Cherry-picked Compounds
# Conditions: cells, WT protective antigen toxicity counterscreen; series mostly up to 115 µM
row,SMILES,Potency
1,Cc1nn(-c2ccc(F)cc2)c(C)c1NS(=O)(=O)c1ccc(Cl)cc1,inactive
2,NC(=O)c1ccc(NC(=O)CN2CCN(S(=O)(=O)c3ccc4ccccc4c3)CC2)cc1,inactive
3,Cc1[nH]c(=O)[nH]c(=O)c1S(=O)(=O)N1CCCc2ccccc21,inactive
4,COc1ccc([C@H]2[C@H](C(=O)OC(C)(C)C)N3N=Cc4ccccc4C3C23C(=O)c2ccccc2C3=O)cc1OC (some centres undefined),inactive
5,FC(F)(F)Oc1ccc(NC2=NCCCS2)cc1,inactive
6,CC(C)c1ccc(NC(=O)COc2ccc(S(=O)(=O)N3CCOCC3)cc2)cc1,inactive
7,Cc1ccccc1NC(=O)N1CCN(c2ncccn2)CC1,inactive
8,CS(=O)(=O)N1CCC(C(=O)Nc2ccccc2)CC1,inactive
9,CCC1Nc2ncnc(N3CCCCC3)c2N(Cc2ccc(Cl)cc2)C1=O (centres undefined),inactive
10,COCc1c(C(=O)Nc2nc(C)cs2)oc2ccccc12,inactive
11,CC1CCCN(S(=O)(=O)c2cccc([N+](=O)[O-])c2)C1 (centres undefined),inactive
12,COc1ccccc1CN1CC(C(=O)NCc2cccc(C)n2)CCC1=O (centres undefined),inactive
13,CCCCCCCCCOC(=O)C1N2C(=O)[C@@H](NC(=O)COc3ccccc3)[C@H]2SC1(C)C (some centres undefined),inactive
14,Cc1noc(C)c1COc1ccc(C(=O)N2CCN(S(=O)(=O)c3ccc(Cl)cc3)CC2)cc1,inactive
15,COc1cc(CNCc2ccc3c(c2)OCO3)c([N+](=O)[O-])cc1OC,inactive
16,O=C(NCc1ccc2c(c1)OCO2)c1ccccn1,inactive
17,O=C(Nc1ccc(NC(=O)c2ccco2)c(Cl)c1)c1ccccc1,inactive
18,O=C(O)c1ccc(-c2ccc(/C=C3\NC(=O)N(Cc4ccc(Cl)cc4)C3=O)o2)cc1,inactive
19,CC(C)c1ccc(SCc2noc(C(=O)NCC3CCCO3)c2C(=O)O)cc1 (centres undefined),inactive
20,CCOc1ccc(NC(=S)N2CCC(c3ccc(C)cc3)C2)cc1 (centres undefined),inactive

row,SMILES,Potency
1,Cc1ccc(CC2CC(=O)N(c3cc(C)ccc3C)C2=O)cc1 (centres undefined),inactive
2,O=[N+]([O-])c1ccc(SCc2ccncc2)nc1,inactive
3,O=C(NNC(=O)C1CC(c2cccs2)=NO1)Nc1ccccc1 (centres undefined),inactive
4,O=C(c1ccc(NC(=S)NCc2ccc(Cl)cc2)cc1)N1CCCCC1,inactive
5,Cc1c(NC(=S)Nc2ccc(Cl)cc2)c(=O)n(-c2ccccc2)n1C,inactive
6,O=C(CNC(=O)c1ccc(Br)o1)NNC(=O)c1ccccc1,inactive
7,Cc1ccc2[nH]c(CN3CCN(C)C(CCO)C3)c(C)c2c1 (centres undefined),inactive
8,CCO[C@H]1OC(C(=O)N2CCCCCCC2)=C[C@@H](c2ccc(C(F)(F)F)cc2)[C@@H]1CCCO,inactive
9,COCc1cc(C)nc2sc(C(=O)Nc3nccs3)c(N)c12,inactive
10,Cc1ccccc1S(=O)Cc1ccc(C(=O)N2CCN(C(=O)c3ccco3)CC2)o1 (centres undefined),inactive
11,CCN(C(=O)CSc1ncnc2sccc12)c1c(N)n(Cc2ccccc2)c(=O)[nH]c1=O,inactive
12,O=C(COc1ccc(C(=S)N2CCOCC2)cc1)N1CCOCC1,inactive
13,CCC1=NN(C(=O)C(=O)Nc2ccc(OC)cc2)C(O)(C(F)(F)F)C1 (centres undefined),inactive
14,Cc1nc2ncccn2c1-c1csc(Nc2ccc(S(N)(=O)=O)cc2)n1,inactive
15,Cc1ccc(NC(=S)N2CCN(Cc3ccc4c(c3)OCO4)CC2)c(C)c1,inactive
16,Cc1cccc(C(=O)Nc2cc(=O)n(C)c(=O)n2C)c1,inactive
17,COc1cc(C(C)=O)ccc1OCc1cn(CC(=O)c2ccc(O)cc2)nn1,inactive
18,O=[N+]([O-])c1cccc(-c2noc(-c3cccs3)n2)c1,inactive
19,CCOC(=O)c1ccc(N=Cc2c(O)n(-c3ccc(OC)cc3)c(=S)[nH]c2=O)cc1,inactive
